Source: PMC12820563, “FoxP3 forms a head-to-head dimer in vivo and stabilizes its multimerization on adjacent microsatellites”
In all, about 16,000 sequences were measured (“rpm ratio (pull-down/input)”: median about 0.94, highest 2% from about 1.7 on). This is one part of a sample in which the highest values are shown more often than they occur.

molecular target: T1, MBP-FoxP1dN (Mus musculus, UniProt P58462 326-579); test: PD-seq (MBP pull-down with sequencing); 20 mM Tris-HCl pH 7.5, 100 mM NaCl, 1.5 mM MgCl2, 0.4 uM protein, 0.1 uM dsDNA library, 30 min, room temperature, amylose pull-down; high values mean tight binding; conditions: protein: recombinant; tags: His6-MBP; chain copies: 2; dsDNA, one strand shown
T1 sequence: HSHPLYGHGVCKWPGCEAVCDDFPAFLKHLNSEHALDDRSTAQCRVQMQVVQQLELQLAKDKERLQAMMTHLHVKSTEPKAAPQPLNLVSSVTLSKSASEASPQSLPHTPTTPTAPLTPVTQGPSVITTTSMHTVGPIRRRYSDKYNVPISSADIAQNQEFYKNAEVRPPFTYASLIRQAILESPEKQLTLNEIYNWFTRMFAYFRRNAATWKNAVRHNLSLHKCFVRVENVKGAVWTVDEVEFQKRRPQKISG
Procedure, shortened: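 E. coli-expressed mouse FoxP3 or FoxP1 fragment, N-terminus removed and tagged with His6-MBP, was used at 0.4 µM against 0.1 µM of a Klenow-filled degenerate double-stranded DNA library. After 30 min at room temperature in Tris pH 7.5 buffer with NaCl and MgCl2, complexes were pulled down on amylose resin and washed three times. Binding is pull-down over input reads-per-million enrichment from pooled replicates of the proteinase K-released, PCR-barcoded, Illumina-sequenced DNA.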

Row | Sequence | binding signal
1 | GATGATTGTTCTCCCAGCTGATGAATTGTATGACTCGAGTAAACAAATTTTCCTAATCTTTCTGTTCAAGCGCCATCTAC | 0.974 RPM ratio (pull-down/input)
2 | GATGATTGTTCTCCCAGCTGATGAATTTGATGTATCGAGTAAACAAATTTTCCTAATCTTTCTGTTCAAGCGCCATCTAC | 1.25 RPM ratio (pull-down/input)
3 | GATGATTGTTCTCCCAGCTGATGAATTCAACATTTCGAGTAAACAAATTTTCCTAATCTTTCTGTTCAAGCGCCATCTAC | 0.941 RPM ratio (pull-down/input)
4 | GATGATTGTTCTCCCAGCTGATGAATTCTATTTATCGAGTAAACAAATTTTCCTAATCTTTCTGTTCAAGCGCCATCTAC | 2.58 RPM ratio (pull-down/input)
5 | GATGATTGTTCTCCCAGCTGATGAATTTTGGATGTCGAGTAAACAAATTTTCCTAATCTTTCTGTTCAAGCGCCATCTAC | 0.849 RPM ratio (pull-down/input)
6 | GATGATTGTTCTCCCAGCTGATGAATTTACCAAATCGAGTAAACAAATTTTCCTAATCTTTCTGTTCAAGCGCCATCTAC | 1.65 RPM ratio (pull-down/input)
7 | GATGATTGTTCTCCCAGCTGATGAATTAAAACAATCGAGTAAACAAATTTTCCTAATCTTTCTGTTCAAGCGCCATCTAC | 2 RPM ratio (pull-down/input)
8 | GATGATTGTTCTCCCAGCTGATGAATTGTTTACATCGAGTAAACAAATTTTCCTAATCTTTCTGTTCAAGCGCCATCTAC | 2.91 RPM ratio (pull-down/input)
9 | GATGATTGTTCTCCCAGCTGATGAATTATTACTATCGAGTAAACAAATTTTCCTAATCTTTCTGTTCAAGCGCCATCTAC | 1.21 RPM ratio (pull-down/input)
10 | GATGATTGTTCTCCCAGCTGATGAATTTTACGTATCGAGTAAACAAATTTTCCTAATCTTTCTGTTCAAGCGCCATCTAC | 0.962 RPM ratio (pull-down/input)
11 | GATGATTGTTCTCCCAGCTGATGAATTCTTGTGTTCGAGTAAACAAATTTTCCTAATCTTTCTGTTCAAGCGCCATCTAC | 1.6 RPM ratio (pull-down/input)
12 | GATGATTGTTCTCCCAGCTGATGAATTAGACGTATCGAGTAAACAAATTTTCCTAATCTTTCTGTTCAAGCGCCATCTAC | 1.02 RPM ratio (pull-down/input)
13 | GATGATTGTTCTCCCAGCTGATGAATTATTCTAATCGAGTAAACAAATTTTCCTAATCTTTCTGTTCAAGCGCCATCTAC | 1.2 RPM ratio (pull-down/input)
14 | GATGATTGTTCTCCCAGCTGATGAATTTTGAAAATCGAGTAAACAAATTTTCCTAATCTTTCTGTTCAAGCGCCATCTAC | 1.14 RPM ratio (pull-down/input)
15 | GATGATTGTTCTCCCAGCTGATGAATTAGTATTGTCGAGTAAACAAATTTTCCTAATCTTTCTGTTCAAGCGCCATCTAC | 2.55 RPM ratio (pull-down/input)
16 | GATGATTGTTCTCCCAGCTGATGAATTAACGCTGTCGAGTAAACAAATTTTCCTAATCTTTCTGTTCAAGCGCCATCTAC | 0.97 RPM ratio (pull-down/input)

Row | Sequence | binding signal
17 | GATGATTGTTCTCCCAGCTGATGAATTGGCTATGTCGAGTAAACAAATTTTCCTAATCTTTCTGTTCAAGCGCCATCTAC | 0.854 RPM ratio (pull-down/input)
18 | GATGATTGTTCTCCCAGCTGATGAATTTGTTGCATCGAGTAAACAAATTTTCCTAATCTTTCTGTTCAAGCGCCATCTAC | 1.84 RPM ratio (pull-down/input)
19 | GATGATTGTTCTCCCAGCTGATGAATTGTTTTCCTCGAGTAAACAAATTTTCCTAATCTTTCTGTTCAAGCGCCATCTAC | 2.36 RPM ratio (pull-down/input)
20 | GATGATTGTTCTCCCAGCTGATGAATTAACTACCTCGAGTAAACAAATTTTCCTAATCTTTCTGTTCAAGCGCCATCTAC | 0.879 RPM ratio (pull-down/input)
21 | GATGATTGTTCTCCCAGCTGATGAATTTTATTGTTCGAGTAAACAAATTTTCCTAATCTTTCTGTTCAAGCGCCATCTAC | 2.31 RPM ratio (pull-down/input)
22 | GATGATTGTTCTCCCAGCTGATGAATTTAGCTCCTCGAGTAAACAAATTTTCCTAATCTTTCTGTTCAAGCGCCATCTAC | 0.946 RPM ratio (pull-down/input)
23 | GATGATTGTTCTCCCAGCTGATGAATTAAAACGATCGAGTAAACAAATTTTCCTAATCTTTCTGTTCAAGCGCCATCTAC | 0.959 RPM ratio (pull-down/input)
24 | GATGATTGTTCTCCCAGCTGATGAATTATTTTTGTCGAGTAAACAAATTTTCCTAATCTTTCTGTTCAAGCGCCATCTAC | 1.37 RPM ratio (pull-down/input)
25 | GATGATTGTTCTCCCAGCTGATGAATTATTTCAATCGAGTAAACAAATTTTCCTAATCTTTCTGTTCAAGCGCCATCTAC | 1.11 RPM ratio (pull-down/input)
26 | GATGATTGTTCTCCCAGCTGATGAATTCGTCAGTTCGAGTAAACAAATTTTCCTAATCTTTCTGTTCAAGCGCCATCTAC | 0.905 RPM ratio (pull-down/input)
27 | GATGATTGTTCTCCCAGCTGATGAATTATTTCTGTCGAGTAAACAAATTTTCCTAATCTTTCTGTTCAAGCGCCATCTAC | 1.11 RPM ratio (pull-down/input)
28 | GATGATTGTTCTCCCAGCTGATGAATTCCTAACATCGAGTAAACAAATTTTCCTAATCTTTCTGTTCAAGCGCCATCTAC | 1.04 RPM ratio (pull-down/input)
29 | GATGATTGTTCTCCCAGCTGATGAATTAGTGTAATCGAGTAAACAAATTTTCCTAATCTTTCTGTTCAAGCGCCATCTAC | 1.54 RPM ratio (pull-down/input)
30 | GATGATTGTTCTCCCAGCTGATGAATTGACGAACTCGAGTAAACAAATTTTCCTAATCTTTCTGTTCAAGCGCCATCTAC | 1.03 RPM ratio (pull-down/input)
31 | GATGATTGTTCTCCCAGCTGATGAATTATGTTAATCGAGTAAACAAATTTTCCTAATCTTTCTGTTCAAGCGCCATCTAC | 1.21 RPM ratio (pull-down/input)
32 | GATGATTGTTCTCCCAGCTGATGAATTCAATTGATCGAGTAAACAAATTTTCCTAATCTTTCTGTTCAAGCGCCATCTAC | 1.02 RPM ratio (pull-down/input)
